Where “and” joins values, the source holds several entries; their conditions need not be identical. Equal values may be shown once. The whole screen tested about 360,000 compounds, of which about 3,600 (1%) were called active. For the sample, actives were picked, then their nearest neighbours and some compounds at random. Values without a mark were called inactive.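 Rule for the calls: active = compounds whose plate-normalised and pattern-corrected inhibition of the luciferase reporter signal at the single screening dose is 50% or more; inactive = the rest.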
Test: TROY pathway blockers in reporter cells – Q293 LMP1-TROYcd cells, NF-kB luciferase, uHTS, primary screen (AID 1347056)
Details: 4 h, at 10 µM, hits give high values

SMILES	inhibition
O=C(Nc1ccc(Cl)c(C(F)(F)F)c1)C1Cc2c(-c3ccccc3Oc3ccccc3)ccnc2O1 (stereo unspecified)	16.3%
NC(=O)NC(=O)C(OC(=O)CCNS(=O)(=O)c1ccccc1)c1ccccc1 (stereo unspecified)	1.93%
O=C(CN1CCN(C2CCS(=O)(=O)C2)CC1)N1N=C(c2ccc(Cl)cc2)CC1c1ccco1 (stereo unspecified)	58.2% (active)
CCOC(=O)c1c(-c2ccccc2)oc2cc(Br)c(O)c(C=O)c12	74.6% (active)
O=C(Cn1[nH]c(=O)c2ccccc2c1=O)Nc1cccc(-c2nnc3n2CCCCC3)c1	18.8%
COc1ccc(-c2nn(-c3ccccc3)cc2CN2CCCO2)c(F)c1	-17.1%
COc1ccc(N2CCN(C(=O)CNC(=O)c3ccc(C(C)(C)C)cc3)CC2)cc1	-17.8%
O=C(NCCC1CCCCN1S(=O)(=O)c1cccs1)C(=O)Nc1ccc(F)cc1F (stereo unspecified)	1.77%
CC1CC(C)CN(CCOc2cccc3ccccc23)C1 (stereo unspecified)	6.96%
O=C(c1cc(COc2c(F)cccc2F)on1)N1CCSCC1	-17%
O=C(O)CN1c2cccc3cccc(c23)S1(=O)=O	18%
OC[C@@H]1CN(Cc2ccncc2)C[C@H](n2cnc3c(N4CCN(c5ccccc5)CC4)ncnc32)O1	37.7%
O=C(Nc1ccc(Cl)cc1)c1cc2nc(C3CC3)cc(C(F)(F)F)n2n1	-25.1%
COc1cccc(N=c2oc3c(C)ncc(CO)c3cc2C(N)=O)c1	-39.2%
CCCCCc1c(Cc2ccccc2)ncn1CCc1ccccc1OC	49.9%
CN(C)C(=S)Nc1ccc(Br)cc1Cl	2.66%
Cc1cccc(C(=O)Nc2ccccc2-c2nnn(CC(=O)Nc3ccc4c(c3)OCCO4)n2)c1	6.18%
FC(F)(F)Oc1ccccc1C(c1nnnn1C1CCCCC1)N1CCN(C/C=C/c2ccccc2)CC1 (stereo unspecified)	5.81%
CCC(=NC1CC(C)(C)NC(C)(C)C1)C1=C(O)CC(C)(C)CC1=O	-0.72%
CCCNC(=O)c1c(Cl)cnn1-c1ccc(C)cc1	-51.1%
Cc1ccc2oc(=O)c3cnn(CC(=O)N4CCCCCC4)c3c2c1	6.16%
CCc1ccccc1NC(=O)CN(c1ccc(OC)cc1OC)S(=O)(=O)c1ccccc1[N+](=O)[O-]	1.82%
CC(=O)c1c(C)[nH]c(C(=O)OCC(=O)Nc2c(C)cccc2C)c1C	14.6%

SMILES	inhibition
COc1ccc(CNc2nnnn2C)cc1	-13.4%
Cc1ccc(NS(=O)(=O)c2ccc(-c3ccc(=O)[nH]n3)o2)c(C)c1	-3.14%
CCOc1cccc(/C=C/c2ccc3ccccc3n2)c1OC(C)=O	33.9%
CCN1CCN(c2ccc(S(=O)(=O)N3CCCCC3)cc2NC(=O)Cc2c(Cl)cccc2Cl)CC1	4.53%
COc1cc2c(cc1OC)C(C)N(S(=O)(=O)c1cnc(Cl)c(Cl)c1)CC2 (stereo unspecified)	62.8% (active)
Cn1nccc1C(=O)NC1CCCc2c1cnn2-c1ccc(F)cc1F (stereo unspecified)	28%
CN(C(=O)CN1C(=O)S/C(=C\c2ccccc2F)C1=O)C1CCS(=O)(=O)C1 (stereo unspecified)	6.08%
Cc1ccc(C)c(Cn2nnc3c(=O)[nH]c(C(=O)Nc4ccc(F)cc4)nc32)c1	30.7%
CCCn1c(C(Cc2ccccc2)NC(=O)COC)nc2ccccc21 (stereo unspecified)	-16.1%
CCOc1ccc(C(C(=O)NC2CCCC2)N(C(=O)c2snc(C(N)=O)c2N)C2CCCC2)cc1 (stereo unspecified)	-0.96%
O=C(O)CC(SCC(=O)Nc1ccc(Br)cc1)C(=O)O (stereo unspecified)	67.2% (active)
COc1ccc(C(C#N)=C2C=CC(=NO)c3ccccc32)cc1	69.6% (active)
O=S(=O)(c1ccc(Br)cc1)N1CCC(c2nc3ccccc3[nH]2)CC1	2%
CCc1ccccc1OCC(=O)Nc1ccc(C)c(S(=O)(=O)N2CCCCCC2)c1	3.2%
CCCCN1Cc2c(nc3cc(-c4ccccc4)[nH]n3c2=O)C1=O	6.47%
CC(C)c1ccc(NS(=O)(=O)c2cn(C)c(=O)n(C)c2=O)cc1	-2.58%
Clc1ccc(Cn2ncc3c(NCc4cccnc4)ncnc32)cc1	58.7% (active)
Cc1nc(Nc2ccc3c(c2)OCCO3)c2nnn(Cc3ccccc3Cl)c2n1	82.3% (active)
COc1cccc(-c2cc3nc4c(c(N5CCC6(CC5)OCCO6)n3n2)CCCC4)c1	7.88%
Cc1nc(Nc2ccc(S(=O)(=O)N3CCCC3)cc2)c2nnn(Cc3ccccc3)c2n1	22.5%
CC(=O)Nc1ccc(S(=O)(=O)NC2Cc3ccccc3C2)cc1	-3.14%
C/C(CC(=O)NC(C)(C)C)=N\NC(=O)c1ccco1	-29.8%
N#Cc1ccc(C(=O)Nc2nc(-c3cccs3)c(C(=O)C(F)(F)F)s2)cc1	53.3% (active)

SMILES	inhibition
O=C(Nc1ccc(Br)c2cccnc12)c1ccc(Cn2cc([N+](=O)[O-])cn2)o1	-32.5%
O=C1c2ccccc2C(=O)N1CCC#Cc1ccc2cc(C3(O)CCCCC3)oc(=O)c2c1	64.8% (active)
CCCCSc1nnc2c(n1)OC=Nc1ccccc1-2	-39.1%
CC1CCc2c(sc(NC(=O)c3ccc(Cn4cc(Br)cn4)o3)c2C(N)=O)C1 (stereo unspecified)	-4.02%
OCCCNc1nccc(-c2cc(Nc3cccc(Cl)c3)ncn2)n1	54.1% (active)
Cc1nc(Nc2ccccc2F)c2nnn(Cc3ccccc3Cl)c2n1	-1.4%
CC1(C)N=C(N)NC(Nc2ccc(Cl)cc2)=N1	-5.09%
Cc1cccc(CN2CCC(CNC(=O)Nc3ccc(F)c(Cl)c3)CC2)c1	12.4%
COc1ccc(C(=O)NC2CCCc3c2cnn3-c2cccc(C)c2C)c(OC)n1 (stereo unspecified)	55.4% (active)
Cn1cnc2c1c(=O)n(Cc1ccccc1C#N)c(=O)n2C	2.82%
Cc1cccc(C(=O)OC(C)CN2CCCC2)c1 (stereo unspecified)	17.2%
Nc1nc(Br)c2ccccc2c1-c1ccc(F)cc1	14.8%
CN(c1ccc2nc3ccccc3c(=O)n2n1)C1CCCCC1	90.3% (active)
O=C(NCCOc1ccccc1F)Nc1ccc(Br)cc1	-33.8%
CC(=O)c1cccc(NC(=S)N2CCN(S(C)(=O)=O)CC2)c1	-9.61%
Fc1ccc2nc(-c3ccccc3)nc(SCc3nnc(-c4ccccc4)o3)c2c1	-9.52%
NC(=NC(=O)c1ccccc1)N1CCOCC1	-4.29%
O=C(CN(Cc1ccccc1)C(=O)CCC(=O)Nc1ccccn1)NCCc1ccccc1	-13.3%
C=CCn1c(C)cc(C2=NNC(=NCC)SC2)c1C	88% (active)
Cc1ccccc1N1CCN(Cc2nc(Cc3ccccc3F)no2)CC1	-8.4%
O=C(NC1CC1)c1ccc(-c2ccccc2)cc1	-40.9%
Cc1cc(=O)c2ccc(NC(=O)c3ccccc3)cc2[nH]1	-14.4%
COc1nc(NC2CCCCC2)nc(N2CCCCCC2)n1	51.7% (active)

SMILES	inhibition
CCOc1c2ccc(C(=O)NC3CCCc4ccccc43)cc2nn1CC (stereo unspecified)	2.7%
Cc1ccc(OCC(=O)c2cc(C)n(Cc3ccco3)c2C)c([N+](=O)[O-])n1	-2.73%
CC1(C)SC2C(NC(=O)COc3ccccc3)C(=O)N2C1C(=O)O (stereo unspecified)	-1.14% and 4.62%
CCC(Oc1ccccc1C)C(=O)Nc1ccc(S(=O)(=O)Nc2cc(C)on2)cc1 (stereo unspecified)	-0.38%
O=C(O)CCCC(=O)Nc1ccccc1-n1ccnc1	13%
CCOc1ccc(NC(=O)CCS(=O)(=O)c2ccc3c(c2)CCCN3C(=O)CC)cc1	21.6%
CC(=O)Nc1sc2c(c1C(c1cccc(F)c1)N1CCN(CCO)CC1)CCCC2 (stereo unspecified)	-6.54%
N#Cc1cccc(NC(=O)c2cc(C3CCCCN3C(=O)CCc3ccccc3)on2)c1 (stereo unspecified)	19.9%
Cc1ccc(SCC(=O)Nc2ccc3c(c2)OCCO3)cc1	-62.5%
CCOC(=O)C(=Cc1ccccc1)C(=O)c1ccccc1	55% (active)
O=C(NCc1cccs1)c1cc(-c2ccccn2)nc2ccc(Br)cc12	-12.5%
COc1cc(/C=C(/NC(=O)c2ccc(Cl)cc2Cl)C(=O)O)cc(OC)c1OC	18.8%
COc1cc(NC(=O)COc2ccccc2Cl)ccc1NC(=O)C(C)C	-6.06%
CCCCn1c(N)c(N(CCC(C)C)C(=O)c2ccc(COc3ccccc3)o2)c(=O)[nH]c1=O	-19.5%
O=C(COc1ccc(Br)cc1F)NCC1(N2CCCCC2)CCCCC1	-6.39%
CC(=O)Nc1cccc(-c2cc(NC(C)=O)c3ncc(-c4ccccc4)n3c2)c1	80.3% (active)
Cc1ccc(C2=NN(C(=O)CSc3nc(N)cc(N)n3)C(c3ccco3)C2)cc1 (stereo unspecified)	-20.4%
CC(NC(=O)COC(=O)c1ccc2ccccc2n1)c1ccccc1 (stereo unspecified)	-0.28%
Cc1noc(C)c1COC(=O)COc1ccc(-c2ccccc2)cc1	4.68%
COc1cccc2cc(C(=O)N(C)C)c(=O)oc12	11%
CCOCCCNC(=S)N1CCC(NC(=O)C2CCCCC2)CC1	10.6%
O=c1ccc2cc(S(=O)(=O)NCCCc3ccccc3)ccc2[nH]1	-7.06%

Source: PubChem BioAssay AID1347056 (Sanford-Burnham Center for Chemical Genomics, 2019)
